For part of these data: Results with a measured potency or affinity are listed apart.
What was measured:
Set-up in all cases: scale not given: direction of the effect not stated beside the values
[1] = molecular target: Protein translocase subunit SecA (Escherichia coli (strain K12)) (UniProt P10408); assay: Assay to Identify E. coli SecA ATPase Inhibitors; assay type: functional; settings: 30 µM
[2] = molecular target: T1, Ubiquitin-activating enzyme e1, putative (Leishmania donovani (strain BPK282A1)) (UniProt E9BSI1); assay: Leishmania donovani Ubiquitin Activating Enzyme (LdE1); assay type: functional; settings: 30 µM
T1 sequence (whole entry): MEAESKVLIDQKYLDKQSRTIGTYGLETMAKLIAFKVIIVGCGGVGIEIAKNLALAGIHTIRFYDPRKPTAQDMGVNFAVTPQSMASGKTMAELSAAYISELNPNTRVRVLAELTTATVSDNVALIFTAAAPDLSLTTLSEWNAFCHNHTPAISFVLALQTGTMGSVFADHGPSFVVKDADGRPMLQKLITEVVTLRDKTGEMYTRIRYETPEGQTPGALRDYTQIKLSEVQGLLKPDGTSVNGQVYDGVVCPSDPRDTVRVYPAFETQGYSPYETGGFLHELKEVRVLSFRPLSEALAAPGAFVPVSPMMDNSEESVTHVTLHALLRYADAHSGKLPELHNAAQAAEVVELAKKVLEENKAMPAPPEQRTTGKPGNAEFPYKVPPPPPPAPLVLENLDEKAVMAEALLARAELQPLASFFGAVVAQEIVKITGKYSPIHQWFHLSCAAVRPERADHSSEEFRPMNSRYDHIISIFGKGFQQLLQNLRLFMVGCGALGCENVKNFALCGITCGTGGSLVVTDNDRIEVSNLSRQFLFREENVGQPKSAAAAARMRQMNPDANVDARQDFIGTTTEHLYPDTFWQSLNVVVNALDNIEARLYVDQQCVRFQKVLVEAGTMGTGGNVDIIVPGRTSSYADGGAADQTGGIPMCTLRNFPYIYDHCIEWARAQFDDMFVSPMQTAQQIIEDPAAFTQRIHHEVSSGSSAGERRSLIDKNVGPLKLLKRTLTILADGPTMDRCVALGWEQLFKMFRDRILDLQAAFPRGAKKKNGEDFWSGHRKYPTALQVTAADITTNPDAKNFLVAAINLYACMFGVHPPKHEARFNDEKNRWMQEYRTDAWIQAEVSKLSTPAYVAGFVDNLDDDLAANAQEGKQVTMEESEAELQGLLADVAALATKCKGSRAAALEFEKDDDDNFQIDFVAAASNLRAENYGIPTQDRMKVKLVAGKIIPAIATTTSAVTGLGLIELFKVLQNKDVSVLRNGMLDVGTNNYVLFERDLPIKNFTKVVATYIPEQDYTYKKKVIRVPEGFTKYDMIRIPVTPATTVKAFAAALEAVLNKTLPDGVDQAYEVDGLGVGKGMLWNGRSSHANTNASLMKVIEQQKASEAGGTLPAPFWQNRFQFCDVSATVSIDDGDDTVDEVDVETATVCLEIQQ

[3] = molecular target: AMP-activated protein kinase, AMPK (Homo sapiens) (UniProt P54646+O43741+P54619+Q9UGJ0+Q9Y478+Q13131+Q9UGI9); assay: AMP-dependent Kinase enzyme assay. An in vitro enzyme assay that detects ADP turnover that is directly proportional to AMPK activity. This uses naive AMPK that is activated during the assay with MK-8722; assay type: functional; settings: 30 µM
[4] = molecular target: Sialic acid-binding Ig-like lectin 9 (Homo sapiens) (UniProt Q9Y336); assay: Hs-Siglec9 ALPHAscreen SOP 20170721; settings: 10 µM
Trypanosoma cruzi = assay: Trypanosoma cruzi phosphomannomutase and mannose-1-phosphate guanylyltransferase assay; assay type: functional; settings: 10 µM
[5] = molecular target: T2, Arginase-2, mitochondrial (Homo sapiens) (UniProt P78540); assay: in vitro enzyme assay to detect the production of urea directly proportional to the activity of Arginase II; assay type: functional; settings: 33.3 µM; note: in the data most compounds retested in dose-response had high values
T2 sequence (whole entry): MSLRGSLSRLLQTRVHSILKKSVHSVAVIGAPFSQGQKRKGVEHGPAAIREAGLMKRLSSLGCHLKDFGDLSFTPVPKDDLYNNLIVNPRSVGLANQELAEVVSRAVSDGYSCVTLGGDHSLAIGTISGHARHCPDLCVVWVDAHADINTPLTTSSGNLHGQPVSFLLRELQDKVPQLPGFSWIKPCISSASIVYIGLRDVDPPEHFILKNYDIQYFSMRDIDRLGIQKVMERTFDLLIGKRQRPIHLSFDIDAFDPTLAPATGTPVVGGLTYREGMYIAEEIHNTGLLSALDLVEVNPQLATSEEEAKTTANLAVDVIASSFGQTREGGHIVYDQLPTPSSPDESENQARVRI

[6] = molecular target: T3, Proteasome subunit beta (Trypanosoma cruzi) (UniProt O96673); assay: Trypanosoma cruzi proteasome chymotrypsin-like activity (TcProtChymo) assay.; note: in the data most compounds retested in dose-response had high values; assay type: functional; settings: 9.37 µM
T3 sequence (whole entry): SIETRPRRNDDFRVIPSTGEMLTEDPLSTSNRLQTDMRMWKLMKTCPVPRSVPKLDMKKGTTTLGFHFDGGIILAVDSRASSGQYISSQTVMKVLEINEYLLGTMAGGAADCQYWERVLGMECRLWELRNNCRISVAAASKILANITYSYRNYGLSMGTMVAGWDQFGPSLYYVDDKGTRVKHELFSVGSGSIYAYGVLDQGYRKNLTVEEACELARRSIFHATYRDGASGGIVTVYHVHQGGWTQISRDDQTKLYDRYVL

Homo sapiens = species on record: Homo sapiens; assay: To identify inhibition of the IFN signalling (Jak-Stat) pathway via expression of an eGFP reporter gene under the control of an IFN-stimulated response element (ISRE) containing MxA promoter.; assay type: functional; settings: 30 µM
[7] = molecular target: T4, Tyrosyl-tRNA synthetase, putative (Trypanosoma cruzi (strain CL Brener)) (UniProt Q4DSP6); assay: Trypanosoma cruzi tyrosyl tRNA synthetase (TcYRS) _High Tyrosine SOP; assay type: functional; settings: 30 µM; note: in the data most compounds retested in dose-response had high values
T4 sequence (whole entry): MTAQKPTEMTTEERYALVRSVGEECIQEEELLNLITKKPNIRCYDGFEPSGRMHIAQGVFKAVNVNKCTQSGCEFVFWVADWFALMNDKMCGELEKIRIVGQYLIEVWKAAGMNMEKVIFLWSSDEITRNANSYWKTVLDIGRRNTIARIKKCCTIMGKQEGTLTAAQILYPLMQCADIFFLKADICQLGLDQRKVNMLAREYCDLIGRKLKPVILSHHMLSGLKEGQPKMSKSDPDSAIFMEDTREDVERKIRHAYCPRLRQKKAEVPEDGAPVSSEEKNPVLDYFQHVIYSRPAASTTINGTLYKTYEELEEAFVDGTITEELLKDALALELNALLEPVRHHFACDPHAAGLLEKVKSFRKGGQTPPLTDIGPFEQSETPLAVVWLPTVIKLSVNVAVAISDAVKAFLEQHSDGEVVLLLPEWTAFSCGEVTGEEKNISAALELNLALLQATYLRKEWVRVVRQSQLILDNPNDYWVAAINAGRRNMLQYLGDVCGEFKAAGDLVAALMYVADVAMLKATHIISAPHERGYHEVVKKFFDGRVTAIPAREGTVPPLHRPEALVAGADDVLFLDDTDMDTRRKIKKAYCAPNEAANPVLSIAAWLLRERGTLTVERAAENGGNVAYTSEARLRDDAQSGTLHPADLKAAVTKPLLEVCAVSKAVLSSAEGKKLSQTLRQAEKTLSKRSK

[8] = molecular target: T4, Tyrosyl-tRNA synthetase, putative (Trypanosoma cruzi (strain CL Brener)); assay: Trypanosoma cruzi tyrosyl tRNA synthetase (TcYRS) SOP; assay type: functional; settings: 30 µM
[9] = molecular target: Chromo domain-containing protein 1 (Saccharomyces cerevisiae (strain ATCC 204508 / S288c) (Baker's yeast)) (UniProt P32657); assay: ScCHD-1 Enzyme Inhibition Assay; assay type: functional; settings: 30 µM; note: in the data most compounds retested in dose-response had high values
Chain of Chromo domain-containing protein 1 (Saccharomyces cerevisiae (strain ATCC 204508 / S288c) (Baker's yeast)) (P32657 whole entry, the tested form may be a part): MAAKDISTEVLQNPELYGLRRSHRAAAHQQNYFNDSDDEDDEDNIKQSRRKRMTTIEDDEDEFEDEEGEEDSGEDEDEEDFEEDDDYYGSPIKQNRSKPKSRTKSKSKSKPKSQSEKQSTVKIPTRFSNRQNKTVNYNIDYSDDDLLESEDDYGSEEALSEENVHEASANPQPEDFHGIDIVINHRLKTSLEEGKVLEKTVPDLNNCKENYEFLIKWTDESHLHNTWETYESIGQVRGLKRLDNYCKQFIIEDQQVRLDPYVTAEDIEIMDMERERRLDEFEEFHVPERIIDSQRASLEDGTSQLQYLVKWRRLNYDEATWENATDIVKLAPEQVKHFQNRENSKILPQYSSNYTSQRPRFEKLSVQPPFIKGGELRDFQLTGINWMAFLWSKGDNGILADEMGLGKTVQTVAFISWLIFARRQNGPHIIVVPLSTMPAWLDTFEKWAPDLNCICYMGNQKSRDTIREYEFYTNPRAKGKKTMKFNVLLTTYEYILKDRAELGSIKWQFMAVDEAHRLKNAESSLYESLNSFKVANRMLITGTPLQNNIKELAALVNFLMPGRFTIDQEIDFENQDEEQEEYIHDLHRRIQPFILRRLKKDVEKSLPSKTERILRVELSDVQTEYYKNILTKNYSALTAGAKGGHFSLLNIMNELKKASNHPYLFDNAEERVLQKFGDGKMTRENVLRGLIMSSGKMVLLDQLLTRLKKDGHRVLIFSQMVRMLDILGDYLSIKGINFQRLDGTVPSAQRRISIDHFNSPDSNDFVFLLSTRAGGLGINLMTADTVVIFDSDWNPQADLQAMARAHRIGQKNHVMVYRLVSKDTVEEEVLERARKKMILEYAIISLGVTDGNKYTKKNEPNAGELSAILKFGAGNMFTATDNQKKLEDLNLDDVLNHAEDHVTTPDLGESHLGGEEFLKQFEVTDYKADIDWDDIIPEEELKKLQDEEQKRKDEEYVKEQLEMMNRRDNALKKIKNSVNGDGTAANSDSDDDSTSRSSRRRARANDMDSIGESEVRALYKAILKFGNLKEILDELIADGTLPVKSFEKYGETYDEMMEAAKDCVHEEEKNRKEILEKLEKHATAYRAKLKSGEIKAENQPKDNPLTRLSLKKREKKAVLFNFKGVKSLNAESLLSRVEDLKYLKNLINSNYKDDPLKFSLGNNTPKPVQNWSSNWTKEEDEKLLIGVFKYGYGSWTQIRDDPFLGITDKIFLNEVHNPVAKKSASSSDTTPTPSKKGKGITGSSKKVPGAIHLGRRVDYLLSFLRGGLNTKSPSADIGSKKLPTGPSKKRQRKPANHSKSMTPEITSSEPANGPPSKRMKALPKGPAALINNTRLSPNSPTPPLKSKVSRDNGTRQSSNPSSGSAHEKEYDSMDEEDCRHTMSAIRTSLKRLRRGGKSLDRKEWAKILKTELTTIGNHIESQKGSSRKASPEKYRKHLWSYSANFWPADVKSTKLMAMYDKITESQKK

Chain of Sialic acid-binding Ig-like lectin 9 (Homo sapiens) (Q9Y336 whole entry): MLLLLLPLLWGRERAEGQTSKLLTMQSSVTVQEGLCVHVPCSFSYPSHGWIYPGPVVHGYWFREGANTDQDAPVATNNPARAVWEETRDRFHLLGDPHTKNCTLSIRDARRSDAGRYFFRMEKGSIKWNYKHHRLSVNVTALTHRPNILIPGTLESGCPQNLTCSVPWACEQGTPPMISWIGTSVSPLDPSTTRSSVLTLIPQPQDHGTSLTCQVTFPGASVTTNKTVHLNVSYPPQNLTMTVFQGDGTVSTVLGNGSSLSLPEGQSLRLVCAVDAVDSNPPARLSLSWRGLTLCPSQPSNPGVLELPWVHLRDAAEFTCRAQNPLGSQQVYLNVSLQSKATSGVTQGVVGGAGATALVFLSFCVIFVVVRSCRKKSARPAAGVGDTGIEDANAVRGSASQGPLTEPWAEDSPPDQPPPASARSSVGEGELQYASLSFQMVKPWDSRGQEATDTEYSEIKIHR
Chain of Protein translocase subunit SecA (Escherichia coli (strain K12)) (P10408 whole entry): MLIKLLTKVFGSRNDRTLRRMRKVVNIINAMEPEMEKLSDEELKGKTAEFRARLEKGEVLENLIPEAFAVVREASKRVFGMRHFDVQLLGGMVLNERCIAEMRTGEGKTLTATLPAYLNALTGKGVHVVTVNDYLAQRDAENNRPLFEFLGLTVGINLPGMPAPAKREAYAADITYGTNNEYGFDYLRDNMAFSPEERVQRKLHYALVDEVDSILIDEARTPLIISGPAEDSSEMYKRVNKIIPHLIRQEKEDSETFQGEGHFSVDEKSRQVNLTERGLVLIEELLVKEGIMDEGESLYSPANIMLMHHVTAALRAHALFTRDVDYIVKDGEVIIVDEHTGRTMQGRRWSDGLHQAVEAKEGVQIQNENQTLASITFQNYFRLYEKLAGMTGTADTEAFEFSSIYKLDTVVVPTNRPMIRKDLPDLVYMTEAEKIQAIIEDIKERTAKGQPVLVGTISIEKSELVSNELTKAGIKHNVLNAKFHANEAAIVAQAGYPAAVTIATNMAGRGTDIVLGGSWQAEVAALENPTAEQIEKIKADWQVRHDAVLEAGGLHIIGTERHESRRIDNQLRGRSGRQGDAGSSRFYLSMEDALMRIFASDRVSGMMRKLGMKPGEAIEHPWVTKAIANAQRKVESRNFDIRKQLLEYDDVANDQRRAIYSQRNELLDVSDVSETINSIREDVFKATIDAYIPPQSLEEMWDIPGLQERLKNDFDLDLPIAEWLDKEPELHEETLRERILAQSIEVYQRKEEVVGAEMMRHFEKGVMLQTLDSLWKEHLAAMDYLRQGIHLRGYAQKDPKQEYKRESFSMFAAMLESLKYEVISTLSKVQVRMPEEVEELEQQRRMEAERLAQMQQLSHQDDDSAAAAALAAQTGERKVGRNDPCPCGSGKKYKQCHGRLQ

Row | Structure (SMILES) | Percent Effect [1] [%] | Percent Effect [2] [%] | Percent Effect [3] [%] | Percent Effect [4] [%] | Percent Effect (Trypanosoma cruzi) [%] | Percent Effect [5] [%] | Percent Effect [6] [%] | Percent Effect (Homo sapiens) [%] | Percent Effect [7] [%] | Percent Effect [8] [%] | Percent Effect [9] [%]
1 | NC(=O)CN1CCC(NC(=O)c2ccn(-c3cccc(F)c3)n2)CC1 | -1.05 | 4.17 | -2.99 | -2.99 | -7.68 | 3.97 | 11.1 | 0.719 | 1.05 | -2.56 | -2.21
2 | CCc1nc(CC(=O)N2CCn3c(nnc3C(C)C)C2)cs1 | -3.31 | 0 | 1.23 | 1.14 | 3.95 | -1.92 | 3.68 | -11.4 | 2.45 | 12.2 | -11
3 | COCCOc1ccc(NC(=O)N2CCCC2c2cc(C)no2)cn1 (stereo unspecified) | -4.97 | 0 | 0.449 | 5.01 | -0.686 | -1.05 | 5.74 | 9.34 | 5.71 | 2.35 | -14.1
4 | CCC(NC(=O)C1CCN(S(C)(=O)=O)CC1)c1ccc(OC)c(C)c1 (stereo unspecified) | -0.552 | 2.6 | 0.574 | 27.4 | 4.03 | -4.14 | 15.3 | -3.86 | 2.15 | 1.24 | 120
5 | CC(C)(C)C(=O)NCCC(=O)NS(=O)(=O)c1ccc2c(c1)OCCO2 | -4.61 | 5.48 | 0.75 | 8.35 | 7.64 | -0.909 | 7.1 | -22.6 | 5.38 | 10 | -1.32
6 | O=C(c1cccc(CN2CCCC2)c1)N1CCCC(n2cncn2)C1 (stereo unspecified) | -4.8 | 21.6 | -12.1 | -3.07 | -0.849 | -10 | 16.2 | 23.3 | 6.4 | 16.1 | -2.99
7 | Cn1ncc2c1CCCC2NCc1ccc(Cl)s1 (stereo unspecified) | -4.36 | 13 | -34.6 | -13.6 | -1.08 | 2.74 | 12.2 | 9.39 | 6.67 | 11.8 | -19.4
8 | O=c1[nH]c2c(c(=O)n1C1CCCCC1)CCC2Nc1ccccc1Cl (stereo unspecified) | -2.47 | 6.67 | -9.22 | -1.39 | 4.71 | 92.1 | 5.36 | 33.1 | -9.52 | -7.69 | -11.3
9 | Cc1ccc(NC(=O)NCCCc2n[nH]c(N)c2C#N)cc1 | -1.33 | 15.2 | 3.73 | -1.97 | -3.12 | 1.9 | 13.5 | 13.3 | 5.42 | 11.4 | -3.94
10 | COc1ccc2c(c1)CC(NC(=O)NCc1cccs1)CO2 (stereo unspecified) | 2.24 | 7.79 | 5.45 | -2.89 | -5.62 | -112 | 5.4 | 5.91 | 2.12 | 8.97 | -2.81
11 | CCc1cc(NCC(O)CN2CCCCC2)n2ncnc2n1 (stereo unspecified) | -4.14 | 7.89 | 2.69 | 4.78 | 1.27 | -2.37 | 15.2 | 3.03 | 4.25 | 13 | -4.78
12 | CCn1c(C)nnc1CN(C)C1CCN(Cc2cnc(C)cn2)C1 (stereo unspecified) | -3.27 | 10.8 | -13.9 | 0.873 | -0.88 | -2.73 | 7.81 | 16.2 | 8.6 | 18.5 | -7
13 | Cc1ccccc1C1(CNC(=O)NCCc2nnc3n2CCC3)CC1 | -1.76 | -5.26 | -101 | 5.17 | -3.41 | -2.37 | 7.19 | -19.3 | 0 | -2.6 | -0.461
14 | Cc1ccc(N2CCCC(NCc3nc(C)c(C)o3)C2)nn1 (stereo unspecified) | -2.18 | -1.27 | -3.24 | 1.76 | 9.54 | -1.07 | -2.4 | 2.43 | 3.12 | 15.2 | -25.4
15 | COc1cc(CN(C(=O)Nc2cccnc2OC)C2CC2)ccc1O | -3.67 | 2.6 | 7.29 | 11.9 | -2.25 | -0.712 | 5.91 | 23.5 | 3.88 | 12.2 | -4.72
16 | Cc1noc([C@@H]2CC[C@@H]3[C@@H](CCN3S(=O)(=O)c3cccnc3)O2)n1 | -1.26 | 5.41 | 9.76 | -4.15 | -3.12 | 1.67 | 9.89 | 3.62 | 6.93 | 13.4 | 3.12
17 | c1ccc(-c2nc(CN3CCCC3Cn3cncn3)cs2)cc1 (stereo unspecified) | -2.21 | -17.7 | -1.4 | 4.03 | 3.68 | -2.28 | 1.39 | -16.9 | 4.43 | 3.8 | 25.8
18 | CC(=O)N(Cc1noc(C2CC2)n1)C1CCN(Cc2cccnc2)C1 (stereo unspecified) | -2.68 | 13.5 | -6.59 | 0.785 | -1.76 | -0.185 | 2.51 | 12.5 | 4.95 | 18.3 | -7.09
19 | Cc1ccccc1CNc1nc(O)cc(C2CC(=O)N(C)C2)n1 (stereo unspecified) | 3.9 | 6.76 | 3.36 | -2.99 | -44.5 | 4.87 | 13.1 | 8.17 | 2.15 | 9.09 | -10.8
20 | Cc1nc(CNC(=O)NCC(O)c2cccc(Cl)c2)cs1 (stereo unspecified) | -1.26 | 2.7 | -4.33 | 3.81 | -8.69 | -4.29 | 23.4 | 6.47 | 0.529 | 4.88 | -3.89
21 | CCCc1n[nH]c(C2CN(CCCOc3ccccc3)CCO2)n1 (stereo unspecified) | -5.86 | 1.27 | 7.41 | 1.64 | -1.74 | 1.5 | -1.03 | 2.3 | 4.17 | 7.59 | 13.9
